Rows were chosen to be rich in hits. Some 3.6% of all compounds tested hit in one or more screens of this group.
NPSR antag: neuropeptide S receptor (human) antagonism, cAMP; AID 1461; Potency, µM (titrated, usually from 38.3 µM), for the others: at the highest dose activity change, negative = inhibition, most hits filed as inhibitors; CHO-NPSR cells, cAMP TR-FRET, antagonist mode; actives 1% (n = 220,000); also: % is scaled to controls: 0 for no effect and ±100 for the full control effect; nearly all actives have a fitted effect of over 50% in size
Target sequence (Q6W5P4 whole entry, looked up): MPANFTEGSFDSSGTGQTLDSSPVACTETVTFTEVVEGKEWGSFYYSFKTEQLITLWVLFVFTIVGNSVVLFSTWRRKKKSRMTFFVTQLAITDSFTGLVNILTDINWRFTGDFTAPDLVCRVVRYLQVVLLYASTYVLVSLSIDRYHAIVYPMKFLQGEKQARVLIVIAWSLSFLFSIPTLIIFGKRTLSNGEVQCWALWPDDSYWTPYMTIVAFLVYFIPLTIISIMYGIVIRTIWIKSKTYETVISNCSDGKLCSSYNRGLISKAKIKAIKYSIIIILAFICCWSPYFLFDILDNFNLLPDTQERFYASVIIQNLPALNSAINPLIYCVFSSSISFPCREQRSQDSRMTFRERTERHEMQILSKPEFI
Epigenetic reg: epigenetic control regulation, reporter derepression; AID 1865; actives 0.2% (n = 280,000); murine LDR cells, GFP reporter derepression, 30 h; Potency, µM (titrated, usually from 53.9 µM), for inactives: at the top dose GFP activation, most hits filed as activators; also: % of control where 0% means no effect; nearly all actives have a fitted effect of over 60% in size
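Murine LDR cells bearing a silenced CMV-driven GFP reporter were exposed to compound for 30 h at 37 C. After PBS washes, GFP-positive cells (20-120 um objects) counted by laser-scanning microplate cytometry.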
GCN5L2 inh: GCN5L2 (KAT2A) acetyltransferase inhibition; GCN5L2 HAT assay, ThioGlo1 CoA-SH fluorescence; Potency, µM (doses to about 58.9 µM), for inactives: at the highest dose activity change, negative = inhibition, hits mostly inhibitors; Q92830; actives 0.21% (n = 390,000); AID 504327; also: % is scaled to controls: 0 for no effect and ±100 for the full control effect
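ThioGlo1-coupled HAT assay: 20nM GCN5L2, 70uM acetyl-CoA, 75uM H3(1-25) peptide, pH 7.5. Fluorescence read at 340/540nm at start and after 20 min at room temperature.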
KDM4E inh: inhibitors of human JMJD2E histone demethylase; B2RXH2; JMJD2E catalytic domain, FDH-coupled NADH fluorescence (FDH is formaldehyde dehydrogenase); Potency, µM (top dose mostly 57.1 µM), for the others: at the top dose activity change, negative = inhibition, most hits filed as inhibitors; actives 1.6% (n = 230,000); AID 2147; active = well fitted inhibition curve with a large enough effect, not every such curve was filed as active; inconclusive = small, poorly fitted or top-dose-only effect, or another doubt; inactive = no such curve, though single readings can be large or run the other way;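 also: 0% = wells with enzyme and -100% = buffer wells without enzyme; nearly all actives have a fitted effect of over 50% in size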
Target sequence (B2RXH2 1-337 limits assumed): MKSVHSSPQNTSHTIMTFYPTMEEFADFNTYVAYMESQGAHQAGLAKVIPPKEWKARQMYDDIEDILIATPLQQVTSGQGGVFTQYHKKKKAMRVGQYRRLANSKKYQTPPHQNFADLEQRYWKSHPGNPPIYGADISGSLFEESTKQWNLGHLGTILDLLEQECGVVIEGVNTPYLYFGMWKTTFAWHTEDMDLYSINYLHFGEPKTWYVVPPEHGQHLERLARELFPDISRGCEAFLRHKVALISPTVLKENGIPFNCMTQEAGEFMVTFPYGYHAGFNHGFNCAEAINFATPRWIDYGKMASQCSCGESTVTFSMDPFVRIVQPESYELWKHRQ
IMPase Li inh: membrane-permeable IMPase blocker, potentiated with lithium | CHO-M1 cells, IP1 TR-FRET (IP-One), carbachol + lithium | Potency, µM (highest dose often 59.4 µM), without a hit: at the top dose activity, negative = IMPase inhibition, actives largely listed as inhibitors | actives 0.35% (n = 210,000);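 also: IP1 builds up when IMPase is blocked and the TR-FRET signal falls; plate controls were basal vehicle for no effect and high inhibitor control for full effect; nearly all actives have a fitted effect of over 50% in size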
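CHO-M1, 2000 cells/well, 16–30 h culture; cpd + low Li+, 30 min 37C; lysis with d2-IP1/Eu-anti-IP1 Ab, 10 min RT; TR-FRET 665/620 ratio and 620 channel; AC50 via Hill.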
Sfp PPTase inh: blocks B. subtilis Sfp PPTase activity; Biochemical Sfp PPTase activity, qHTS; actives 3.5% (n = 310,000); Potency, µM, for the others: largest response in the series, negative = inhibition, most hits filed as inhibitors; Q9F4F7;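 also: the enzyme is Sfp with the accession as filed and its product quenches rhodamine fluorescence; 0% = enzyme reaction without inhibitor and -100% = no enzyme wells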
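Fluorescence-quenching assay: 15 nM Sfp-PPTase preincubated 15 min at room temperature with compound, then 5 uM rhodamine-CoA and 12.5 uM BHQ-2-labelled YbbR peptide added. Fluorescence (ex 525/em 598 nm) read at start and after 30 min; difference gives rate.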
Active calls of the source: *; [ ] = dose if it differs, or a comment. Unless noted, calls follow the shape of the dose curve; as a rule, active = well fitted curve in the direction sought with a large enough effect; inconclusive = small, poorly fitted or top-dose-only effect, or another doubt; inactive = no such curve, though single readings can be large; an effect the other way counts as inactive or inconclusive. Potency is read from the fitted curve at half-maximal effect.

For Cc1cc(=O)[nH]c2ccc(Cl)cc12 the results were NPSR antag -4.1%[46.1 µM], Epigenetic reg -7.5%, GCN5L2 inh -6.0%, KDM4E inh -2.9%, IMPase Li inh 7.4%[38.3 µM] and Sfp PPTase inh -11.0%.
S=C(Nc1ccc2c(c1)OCCO2)Nc1ccc2c(c1)OCO2 was read as NPSR antag 8.2%, Epigenetic reg -0.4%, GCN5L2 inh -1.5%, KDM4E inh -10.3%, IMPase Li inh 13.3% and Sfp PPTase inh -12.8%.
Cc1ccc(-c2csc(N/N=C/c3ccco3)n2)c(C)c1 was read as NPSR antag -2.3%, Epigenetic reg 1.5%, GCN5L2 inh 3.2%, KDM4E inh -21.2%, IMPase Li inh -0.7% and Sfp PPTase inh 13.5%.
`CCOC(=O)c1sc(N)c(C(=O)Nc2ccccc2OC)c1C` gave NPSR antag -23.7%, Epigenetic reg -0.1%, GCN5L2 inh inconclusive, KDM4E inh -18.3%, IMPase Li inh 5.9% and Sfp PPTase inh 14.1µM*.
For COCCn1c(C)cc(C2=NNC(=Nc3ccccc3F)SC2)c1C the results were NPSR antag -3.9%[46.1 µM], Epigenetic reg 1.7%, GCN5L2 inh -2.1%, KDM4E inh 25.1µM*, IMPase Li inh -2.5%[38.3 µM] and Sfp PPTase inh 35.5µM*.
`O=C(O)CCC/C=C\C[C@@H]1[C@@H](/C=C/[C@H](O)C2Cc3ccccc3C2)[C@@H](F)C[C@@H]1O` gave GCN5L2 inh -2.4%.
For CN(C)c1ccc(-c2nnn(CC(=O)Nc3ccccc3N3CCOCC3)n2)cc1 the results were NPSR antag inconclusive, Epigenetic reg -0.7%, GCN5L2 inh -10.3%, KDM4E inh inconclusive, IMPase Li inh 7.5%[38.3 µM] and Sfp PPTase inh -1.5%.
`CCOC(=O)C1CCCN(C(=O)c2cc(-c3ccncc3)nc3ccccc23)C1` (centres undefined) gave GCN5L2 inh 3.3%.
Cc1nc(NC(=O)/C=C/c2ccco2)sc1C was read as NPSR antag 12.3%, Epigenetic reg -1.1%, GCN5L2 inh 1.0%, KDM4E inh inconclusive, IMPase Li inh 3.0% and Sfp PPTase inh 70.8µM*.
`O=c1c(-c2ccc([N+](=O)[O-])cc2)coc2c(O)c(O)ccc12` gave NPSR antag 0.7%, Epigenetic reg 7.3%, GCN5L2 inh -9.2%, KDM4E inh 14.1µM* and Sfp PPTase inh 1.4%.
Fc1ccccc1 was read as IMPase Li inh 4.1%.
`CCOC(=O)CSc1nc(C2CC2)cc(-c2ccc(Cl)cc2)c1C#N` gave NPSR antag inconclusive, Epigenetic reg 0.0%, GCN5L2 inh -19.2%, KDM4E inh inconclusive, IMPase Li inh 23.1% and Sfp PPTase inh 17.8µM*.
Screening COC(=O)C/C=C1\c2ccc3c(c2[C@@H](OC)[C@@H]1C)OCO3 returned Epigenetic reg -1.1%, KDM4E inh -1.7%, IMPase Li inh 10.4% and Sfp PPTase inh 4.3%.
For Cc1cc(C)c(S(=O)(=O)NCc2ccc3c(c2)CCN3C(=O)c2ccccc2)c(C)c1 the results were Epigenetic reg inconclusive and GCN5L2 inh -7.4%.
Screening Cc1cc(CNC(=O)[C@]2(C(F)(F)F)C[C@H](CCC3CCCCC3)CCCO2)nn1C returned Sfp PPTase inh -6.4%.
`C=CCN1C(=O)/C(=C/c2ccc(OC(C)=O)c(OCC)c2[N+](=O)[O-])SC1=S` gave NPSR antag -41.7%, Epigenetic reg -3.1%, GCN5L2 inh -4.4%, KDM4E inh -2.6%, IMPase Li inh -14.9% and Sfp PPTase inh 15.8µM*.
`CC(=O)Nc1nc(=S)ss1` gave NPSR antag -0.4%[46.1 µM], Epigenetic reg -0.8%, GCN5L2 inh -26.5%, KDM4E inh -3.5%, IMPase Li inh -2.3%[38.3 µM] and Sfp PPTase inh 15.8µM*.
For O=S(=O)(Cc1ccco1)Cc1nc(-c2ccc(Cl)cc2)cs1 the results were NPSR antag 11.2%, Epigenetic reg 1.0%, GCN5L2 inh -6.6%, KDM4E inh -12.4% and Sfp PPTase inh 25.1µM*.
Screening O=C(CCN1CCN(c2ccccc2)CC1)N/N=C/c1ccccc1O returned NPSR antag 3.2%, Epigenetic reg -0.1%, GCN5L2 inh -8.1%, KDM4E inh 28.2µM*, IMPase Li inh 6.1% and Sfp PPTase inh 12.0%.
Cc1cccc(NC(=S)NNC(=O)c2nn(C)cc2Cl)c1 was read as NPSR antag 0.4%[46.1 µM], Epigenetic reg -1.9%, GCN5L2 inh -4.7%, KDM4E inh 31.6µM*, IMPase Li inh -3.7%[38.3 µM] and Sfp PPTase inh 9.7%.
For N#Cc1nccnc1S(=O)(=O)c1cccs1 the results were NPSR antag inconclusive, Epigenetic reg 1.1%, GCN5L2 inh -10.6%, KDM4E inh -14.9% and Sfp PPTase inh 7.08µM*.
For CCOC(=O)Cc1csc(NC(=O)Nc2ccc(OC(F)(F)F)cc2)n1 the results were NPSR antag 8.6%, Epigenetic reg 2.8%, GCN5L2 inh inconclusive, KDM4E inh 18.3% and Sfp PPTase inh 7.8%.
Cc1cccc(CNS(=O)(=O)c2ccc(-c3coc(C)n3)cc2)c1 was read as Epigenetic reg 0.0% and GCN5L2 inh -5.3%.
For CCNc1ncc2nc(-c3cccs3)c(=O)n(Cc3ccc(F)cc3)c2n1 the results were GCN5L2 inh inconclusive, IMPase Li inh 3.5% and Sfp PPTase inh 15.1%.
CCCN1C/C(=C/c2ccc3c(c2)OCO3)C(=O)/C(=C/c2ccc3c(c2)OCO3)C1 was read as NPSR antag -40.5%, Epigenetic reg 11.6%, GCN5L2 inh 28.5%, KDM4E inh 10µM*, IMPase Li inh 5.4% and Sfp PPTase inh 39.8µM*.
`Cc1ccc(NC(=O)C(C)Sc2nnc(C)n2C)cc1` (centres undefined) gave GCN5L2 inh inconclusive and Sfp PPTase inh 70.8µM*.
`NC(=O)C1CC2(NC(=O)NC2=O)c2cc(F)ccc2O1` (centres undefined) gave GCN5L2 inh -2.0% and Sfp PPTase inh 7.6%.

From PubChem BioAssay
